Compound activity deposited in PubChem by National Center for Advancing Translational Sciences (NCATS).
This is a sample that favours compounds with a hit; in the whole collection about 20% have one here.
HCMV inh: blocks human cytomegalovirus replication. activity change, negative = inhibition, % at 57.5 µM. hit rate 4.5% among 410,000. HFF cells, HCMV-luciferase reporter, 72 h; active compounds read low; in the data active = activity change below about -60%; inconclusive = no clear call, values can overlap the other calls; inactive = above about -39%; also: % is scaled to controls: 0 for no effect and ±100 for the full control effect
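Steps: HFFs plated, 16 h 37C; compounds added; HCMV-luciferase added to MOI 1 PFU/cell; 72 h 37C; OneGlo reagent, 5 min room temperature; luminescence read, normalized to controls.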
Cycloheximide cs: counter-screen hit for Shiga toxin inhibitors, cycloheximide; hit rate 12% among 300,000; cell reporter, cycloheximide protein synthesis inhibition counterscreen; max response, %; AID 2314; in the data active = max response mostly above about 13%, no sharp cut-off; inactive = mostly below about 14%; also: read at 38.3 µM for the half of the compounds with a filed dose; 0% is about no effect
Pf growth 48h: inhibits P. falciparum growth in the first generation, 48 h | P. falciparum luciferase growth in erythrocytes, 48 h | Potency, µM (titrated, usually from 28.7 µM), inactives show at the top dose activity change, negative = inhibition, usual class: inhibitors | hit rate 5.9% among 310,000; also: potency is read from the fitted curve at half-maximal effect; % is scaled to controls: 0 for no effect and ±100 for the full control effect
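A one-generation exposure of luciferase-tagged malaria parasites in RPMI 1640/Albumax erythrocyte culture, 37 C and 5% CO2. Inhibition is inferred from decreased luminescence after adding detection reagent.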
Shiga inhibitor: Shiga toxin inhibition. Vero cells, Shiga toxin protein synthesis inhibition reporter. inhibition, % at 38.7 µM. hit rate 9.2% among 290,000; in the data active = inhibition mostly above about 28%, no sharp cut-off; inactive = mostly below about 43%; also: 0% is about no effect
Pf growth 96h: inhibits malaria parasite growth, 96 h; P. falciparum luciferase reporter growth, 96 h; Potency, µM (titrated, usually from 28.7 µM), inactives show at the highest dose activity change, negative = inhibition, hits mostly inhibitors; hit rate 6.9% among 320,000; also: potency is read from the fitted curve at half-maximal effect; % is scaled to controls: 0 for no effect and ±100 for the full control effect
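Cell-based qHTS: luciferase-tagged P. falciparum in erythrocytes (2% hematocrit, 0.05% parasitemia final) incubated with compounds for 96 hours, 37 C, 5% CO2; luciferase detection reagent then added and luminescence measured.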
Active calls of the source: *; i = inactive; ? = inconclusive; · = no result given; [ ] = dose if it differs, or a comment. Unless noted, calls follow the shape of the dose curve; as a rule, active = well fitted inhibition curve with a large enough effect; inconclusive = small, poorly fitted or top-dose-only effect, or another doubt; inactive = no such curve, though single readings can be large or run the other way.

SMILES | HCMV inh | Cycloheximide cs | Pf growth 48h | Shiga inhibitor | Pf growth 96h
CC1CCCCN1c1ncnc2ccccc12 (stereo not drawn) | -88* | 9 | · | -3 | 11%
CCOc1ccc(S(=O)(=O)N2CN(c3cccc(C(C)=O)c3)c3nc4ccccc4nc32)cc1 | -71* | · | · | · | ·
CC(C(=O)Nc1ccc(Cl)cc1Cl)N1C(=O)NC2(CCCC2)C1=O (stereo not drawn) | 16 | 0 | 9% | 28 | 18%
COc1ccc(N2CCN(CC(=O)Nc3ccc(C)cc3Br)CC2)cc1 | 39 | · | · | · | ·
Cc1cc(C(=O)N/N=C/c2cccnc2)cs1 | 0 | 14 | 30% | 19 | -23%
CCc1ccccc1NC(=O)c1ccc(NCCc2ccccc2)c([N+](=O)[O-])c1 | -40 | -4 | ? | -9 | 1%
CCOc1ccccc1NC(=O)CSc1nnc(-c2cnccn2)n1C | 29 | -3 | -1% | -24 | 1.9µM*
O=c1c2c3c(sc2nc2n1CCCC2)CCCC3 | ? | 19* | 28% | 42* | -96%
COc1ccc(NC(=O)CSc2nnnn2C2CC3C=CC2C3)cc1 (stereo not drawn) | -9 | 20* | ? | 31 | ?
O=[N+]([O-])c1ccc(N2CCCCCC2)c2nonc12 | -17 | 13 | 0% | · | 0%
CC1CCCC(C)N1/N=C/c1ccc([N+](=O)[O-])cc1 (stereo not drawn) | -32 | 43* | 9% | 54* | 2%
CC(=O)c1c(C)oc2ccc(N(C(C)=O)S(=O)(=O)c3cccc4cccnc34)cc12 | -79* | 3 | ? | -14 | ?
Cn1ncc(Br)c1NC(=O)Nc1ccccc1 | · | 5 | 3% | 10 | 30%
O=C(NN1CCCCC1)NN1CCCCC1 | -35 | · | · | · | ·
COc1cccc(C(=O)Nc2ccc(NC(=O)C3CCCCC3C(=O)O)cc2)c1 (stereo not drawn) | 9 | 39* | -4% | 21 | -20%
O=c1[nH]c(CSc2cccc[n+]2[O-])nc2ccccc12 | 3 | 3 | 13µM* | 13 | ?
Cc1cc(-c2nc3ncccc3o2)ccc1NC(=O)c1ccc(Br)cc1 | 2 | · | · | · | ·
Oc1cccc(/C=N/Nc2nn3cnnc3c3ccccc23)c1 | ? | -2 | 12% | 24 | 4%
Cc1ccc(C)c(OCCC(=O)NCCc2ccc(S(N)(=O)=O)cc2)c1 | -2 | -2 | 1% | -5 | -7%
C(=Cc1cccnc1)c1ccncc1 | -26 | · | · | · | ·
CC(C)C[C@H](NC(=O)[C@@H]1Cc2c([nH]c3ccccc23)C2c3ccccc3C(=O)N21)C(=O)NCC1CCCO1 (stereo partly drawn) | -34 | -3 | ? | -7 | 9.3µM*
C[C@@H]1CCCCO[C@@H](CN(C)C(=O)CCCN(C)C)[C@@H](C)CN([C@H](C)CO)C(=O)c2cc(NC(=O)CCC(F)(F)F)ccc2O1 | 0 | · | · | · | ·
CCc1ccccc1N(CC)C(=O)Cn1nc(Cc2ccncc2)c2ccccc2c1=O | -72* | · | · | · | ·
CCn1ccnc1[C@@H]1C[C@H]2CN(Cc3ccccc3OC)C(=O)[C@]23CCCN13 | ? | -2 | 11% | 15 | 9.3µM*
COc1ccccc1CN1C[C@@H]2C[C@@H](c3ccc(C)cc3)N3CCC[C@@]23C1=O | -32 | -4 | ? | -10 | ?
SMILES | HCMV inh | Cycloheximide cs | Pf growth 48h | Shiga inhibitor | Pf growth 96h
Cc1ccc(S(=O)(=O)NCc2ccccc2)cc1C(=O)NCCc1ccc(S(N)(=O)=O)cc1 | 32 | · | -29% | · | 5%
Cc1ccc(NC(=O)C2CCCN(c3nnc(C)c4c(C)n(-c5ccccc5)nc34)C2)cc1Cl (stereo not drawn) | -7 | · | · | · | ·
O=C(NCc1ccc2c(c1)OCO2)c1ccc2c(c1)N(Cc1ccc(F)cc1)C(=O)c1ccccc1S2=O (stereo not drawn) | 6 | · | · | · | ·
O=C(Cc1c[nH]c2ccccc12)Nc1nnc(C2CC2)s1 | -80* | 1 | -1% | -2 | -7%
COc1ccc(-c2nc3cc(NC(=O)Cc4ccc(Cl)cc4)ccc3o2)cc1OC | -94* | · | · | · | ·
O=C(Nc1ccccc1C(=O)NCc1cccnc1)c1ccco1 | 30 | -4 | · | 3 | -7%
C=CCn1c(COc2ccc(F)cc2)nnc1SC(C)C(=O)NCC1CCCO1 (stereo not drawn) | -16 | · | ? | · | ?
CCCN1CCC(=O)N(C(CSc2ccc(OC)cc2)c2ccccc2)CC1 (stereo not drawn) | · | 42* | · | 156* | ·
CCOC(=O)[C@]12CCCC=C1N(Cc1ccco1)C(=O)[C@H](CC(=O)N1CCSCC1)C2 | -82* | · | · | · | ·
Cc1cccc(/C(N)=N/OC(=O)c2ccc(F)cc2)c1 | 31 | 73* | ? | 86* | 12%
CN(C(=O)CSc1nc2ccc(NC(=O)COc3ccccc3Cl)cc2s1)c1ccccc1 | -12 | · | · | · | ·
Cc1nn(C)c2ncc(C(N)=O)c(Oc3cccnc3)c12 | 25 | -1 | -8% | -5 | 2%
COc1ccc(NC(=O)CSc2nccn2-c2ccccc2)cc1 | 6 | 22* | 15% | 39 | 2%
COC(=O)[C@@]12C[C@@H](CC(=O)NCCC(C)C)C(=O)N(Cc3ccccc3)C1=CCC(C)(C)C2 | 10 | · | · | · | ·
CC1(C)O[C@H]2[C@@H](O1)[C@@H](C(=O)Nc1cc(F)ccc1F)O[C@@H]1OC(C)(C)O[C@@H]12 | -89* | · | · | · | ·
CN1CCN(C(=O)c2cccc(COc3cc(Cl)ccc3Cl)c2)CC1 | · | 48* | 79% | 103* | ·
Cc1ccccc1-c1nc2cc(NC(=O)C3CC3)ccc2o1 | 137 | 43* | 81% | 109* | -15%
CCOc1ccccc1N(C(=O)c1ccco1)C(C(=O)NC1CCCC1)c1cccs1 (stereo not drawn) | -63* | -2 | 0% | 2 | ?
CN(C)S(=O)(=O)c1ccc(C(=O)Nc2ccc3c(c2)CCC3)cc1 | -34 | 29* | 9% | 33* | 2%
COc1ccc(-n2ccnc2SCC(=O)Nc2ccc(OC)cc2OC)cc1 | -28 | -5 | 4% | -16 | 33%
CC1CCN(C(=O)c2ccc3c(c2)N(Cc2ccccc2)C(=O)c2ccccc2S3(=O)=O)CC1 | -61* | · | · | · | ·
C=CCn1c(SCC(=O)N2CCN(C(=O)OCC)CC2)nc2c([nH]c3ccccc32)c1=O | 36 | · | · | · | ·
Cc1[nH]n(-c2cccc(Cl)c2)c(=O)c1C=NCC(C)C | 81 | 43* | 250% | 96* | 184%
CC(C)(C)c1cc(NC(=O)Nc2ccccc2)no1 | 84 | 33* | 49% | 70* | 104%
Cc1cc(OCCCn2ccnc2)cc(C(C)C)c1 | -32 | 0 | ? | -21 | 36%[1.15 µM]
CCOC(=O)c1ccc(N2CCN(c3ccccc3OC)CC2)c(NC(=O)Nc2ccc(CC)cc2)c1 | 12 | · | · | · | ·
COCCNC(=O)C1(C)CCCN(Cc2c(C)nn(-c3ccccc3)c2C)C1 (stereo not drawn) | -35 | · | · | · | ·
O=C(/C=C/c1c(F)cccc1Cl)c1ccc(O)cc1 | -18 | 24* | 4% | 58* | ?
COc1ccc(-c2nc3cc(NC(=O)Cc4ccc(OC)c(OC)c4)ccc3o2)cc1 | -76* | 25* | -11% | 34* | 4.1µM*
